This note sets out measurements from PMC8384837, “Expanding the binding specificity for RNA recognition by a PUF domain”.

Holding throughout (assay): yeast three-hybrid, YBZ-1, SC-Leu-His + 0.5 mM 3-AT, 4 days
Details in all cases: tags: N-Gal4 AD-HA kept; label: inside an RPR1-promoter hybrid RNA with tandem MS2 sites; ssRNA

The target of assay [1] is PUM1 PUF domain R1-HRR (Homo sapiens, UniProt Q14671 828-1176, S863H;Q867R). The procedure, abridged: (§1)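 The interaction score is the logarithmic change in variant frequency from input to selection. It uses log2, with a pseudocount of 1 for absent variants, and frequencies came from PCR-amplified, Illumina-sequenced repeat regions. The libraries were Pumilio-1 PUF domains randomized at the three base-contacting residues per repeat, co-expressed with matching RNA elements in strain YBZ-1 (LexA–MS2 coat fusion, HIS3 reporter). Plating lasted four days on SC-Leu (input) or SC-Leu-His + 0.5 mM 3-AT (selection).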

Assay [2] deals with PUM1 PUF domain R1-NGR (Homo sapiens, UniProt Q14671 828-1176, S863N;R864G;Q867R). The procedure, abridged:
as §1

Assay [3] concerns the target PUM1 PUF domain R1-SKS (Homo sapiens, UniProt Q14671 828-1176, R864K;Q867S). The procedure, abridged:
as §1

For assay [4], the target named is PUM1 PUF domain R8-KWL (Homo sapiens, UniProt Q14671 828-1176, N1122K;Y1123W;Q1126L). The procedure, abridged: as §1
For assay [5], the target named is PUM1 PUF domain R8-TYN (Homo sapiens, UniProt Q14671 828-1176, N1122T;Q1126N). The procedure, abridged:
as §1

Assay [6] concerns the target PUM1 PUF domain R7-LER (Homo sapiens, UniProt Q14671 828-1176, S1079L;N1080E;E1083R). The procedure, abridged: as §1
The target of assay [7] is PUM1 PUF domain R7-RRG (Homo sapiens, UniProt Q14671 828-1176, S1079R;N1080R;E1083G). The procedure, abridged: as §1
Assay [8] has as its target PUM1 PUF domain R4-TPT (Homo sapiens, UniProt Q14671 828-1176, N971T;H972P;Q975T). The procedure, abridged: as §1
The target of assay [9] is PUM1 PUF domain R4-GQR (Homo sapiens, UniProt Q14671 828-1176, N971G;H972Q;Q975R). The procedure, abridged: as §1
Assay [10] deals with PUM1 PUF domain R5-SNG (Homo sapiens, UniProt Q14671 828-1176, C1007S;R1008N;Q1011G). The procedure, abridged:
as §1

In assay [11] the target is PUM1 PUF domain R5-DFG (Homo sapiens, UniProt Q14671 828-1176, C1007D;R1008F;Q1011G). The procedure, abridged: as §1
The target of assay [12] is PUM1 PUF domain R5-GAR (Homo sapiens, UniProt Q14671 828-1176, C1007G;R1008A;Q1011R). The procedure, abridged:
as §1

The target of assay [13] is T1, PUM1 PUF domain R6-AWS (Homo sapiens, UniProt Q14671 828-1176, N1043A;Y1044W;Q1047S).
T1 sequence: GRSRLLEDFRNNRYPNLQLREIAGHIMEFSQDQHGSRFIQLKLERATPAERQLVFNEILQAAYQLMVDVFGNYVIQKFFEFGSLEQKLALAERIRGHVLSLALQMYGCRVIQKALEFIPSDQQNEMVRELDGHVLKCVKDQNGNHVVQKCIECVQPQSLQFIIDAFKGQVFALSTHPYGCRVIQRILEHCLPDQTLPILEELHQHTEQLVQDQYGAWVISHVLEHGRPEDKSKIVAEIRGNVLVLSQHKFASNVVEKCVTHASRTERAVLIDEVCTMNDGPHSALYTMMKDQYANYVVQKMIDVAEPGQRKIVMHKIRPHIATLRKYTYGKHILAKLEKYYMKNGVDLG
The procedure, abridged: as §1

Assay [14] deals with PUM1 PUF domain R4-YLL (Homo sapiens, UniProt Q14671 828-1176, N971Y;H972L;Q975L). The procedure, abridged: as §1
Assay [15] has as its target PUM1 PUF domain R4-PWC (Homo sapiens, UniProt Q14671 828-1176, N971P;H972W;Q975C). The procedure, abridged: as §1
For assay [16], the target named is PUM1 PUF domain R3-DHS (Homo sapiens, UniProt Q14671 828-1176, C935D;R936H;Q939S). The procedure, abridged:
as §1

Assay [17] deals with PUM1 PUF domain R8-RYT (Homo sapiens, UniProt Q14671 828-1176, N1122R;Q1126T). The procedure, abridged:
as §1

Assay [18] deals with PUM1 PUF domain R4-CGC (Homo sapiens, UniProt Q14671 828-1176, N971C;H972G;Q975C). The procedure, abridged: as §1
Assay [19] concerns the target PUM1 PUF domain R3-YCV (Homo sapiens, UniProt Q14671 828-1176, C935Y;R936C;Q939V). The procedure, abridged:
as §1

Assay [20] deals with PUM1 PUF domain R2-TFG (Homo sapiens, UniProt Q14671 828-1176, N899T;Y900F;Q903G). The procedure, abridged: as §1

As to “GGCUAGAACUAGUGGAUCCCCCGGCGCCCGGCGGCUCGAGCCCGGGUAAGUGUAAAUUGUCUGCAUGCCGCCGGGCGCCAUGCCUGCAGGUCGACUCUAGAAAACAUG”, the binding signal in assay [1] is 2.71 log2 enrichment (interaction score); in assay [2], 2.32 log2 enrichment (interaction score); in assay [3], 2.64 log2 enrichment (interaction score).

As to “GGCUAGAACUAGUGGAUCCCCCGGCGCCCGGCGGCUCGAGCCCGGGUAAGCGUAAAUAGUCUGCAUGCCGCCGGGCGCCAUGCCUGCAGGUCGACUCUAGAAAACAUG”, the binding signal is 5.91 log2 enrichment (interaction score) in assay [4] and 2.62 log2 enrichment (interaction score) in assay [5].

Take “GGCUAGAACUAGUGGAUCCCCCGGCGCCCGGCGGCUCGAGCCCGGGUAAGUUUAAAUAGUCUGCAUGCCGCCGGGCGCCAUGCCUGCAGGUCGACUCUAGAAAACAUG”: the binding signal is 3.41 log2 enrichment (interaction score) in assay [6] and 4.6 log2 enrichment (interaction score) in [7].

For the sequence “GGCUAGAACUAGUGGAUCCCCCGGCGCCCGGCGGCUCGAGCCCGGGUAAGUGUACAUAGUCUGCAUGCCGCCGGGCGCCAUGCCUGCAGGUCGACUCUAGAAAACAUG”, the binding signal in [8] was 3.15 log2 enrichment (interaction score); in [9], 2.32 log2 enrichment (interaction score).

On to “GGCUAGAACUAGUGGAUCCCCCGGCGCCCGGCGGCUCGAGCCCGGGUAAGUGUUAAUAGUCUGCAUGCCGCCGGGCGCCAUGCCUGCAGGUCGACUCUAGAAAACAUG”, for which the binding signal in assay [10] is 3.2 log2 enrichment (interaction score); in assay [11], 6.17 log2 enrichment (interaction score); in [12], 2.98 log2 enrichment (interaction score).

Regarding “GGCUAGAACUAGUGGAUCCCCCGGCGCCCGGCGGCUCGAGCCCGGGUAAGUCUAAAUAGUCUGCAUGCCGCCGGGCGCCAUGCCUGCAGGUCGACUCUAGAAAACAUG”, the binding signal in assay [7] is 3.12 log2 enrichment (interaction score).

Take “GGCUAGAACUAGUGGAUCCCCCGGCGCCCGGCGGCUCGAGCCCGGGUAAGUGUCAAUAGUCUGCAUGCCGCCGGGCGCCAUGCCUGCAGGUCGACUCUAGAAAACAUG”: the binding signal in assay [11] was 2 log2 enrichment (interaction score); in assay [12] it was 5.42 log2 enrichment (interaction score).

As to “GGCUAGAACUAGUGGAUCCCCCGGCGCCCGGCGGCUCGAGCCCGGGUAAGUGAAAAUAGUCUGCAUGCCGCCGGGCGCCAUGCCUGCAGGUCGACUCUAGAAAACAUG”, the binding signal in assay [13] was 5.94 log2 enrichment (interaction score).

Turning to “GGCUAGAACUAGUGGAUCCCCCGGCGCCCGGCGGCUCGAGCCCGGGUAAGUGUAAAUAGUCUGCAUGCCGCCGGGCGCCAUGCCUGCAGGUCGACUCUAGAAAACAUG”, the binding signal in assay [14] was 4.38 log2 enrichment (interaction score); in assay [15], 7.51 log2 enrichment (interaction score); in assay [4], 5.16 log2 enrichment (interaction score); in assay [11], 3.79 log2 enrichment (interaction score); in assay [16], 3.1 log2 enrichment (interaction score); in assay [12] it was 1.64 log2 enrichment (interaction score). For the same sequence, the binding signal is 2.59 log2 enrichment (interaction score) in assay [8], 2.86 log2 enrichment (interaction score) in assay [17] and 3.48 log2 enrichment (interaction score) in assay [18].

For the sequence “GGCUAGAACUAGUGGAUCCCCCGGCGCCCGGCGGCUCGAGCCCGGGUAAGUGUAAAUCGUCUGCAUGCCGCCGGGCGCCAUGCCUGCAGGUCGACUCUAGAAAACAUG”, the results for the binding signal in [1], in assay [2] and in assay [3] were 2.84 log2 enrichment (interaction score), 4.09 log2 enrichment (interaction score) and 1.17 log2 enrichment (interaction score), respectively.

With “GGCUAGAACUAGUGGAUCCCCCGGCGCCCGGCGGCUCGAGCCCGGGUAAGUGUAAGUAGUCUGCAUGCCGCCGGGCGCCAUGCCUGCAGGUCGACUCUAGAAAACAUG”, the binding signal in assay [19] was 2.69 log2 enrichment (interaction score).

“GGCUAGAACUAGUGGAUCCCCCGGCGCCCGGCGGCUCGAGCCCGGGUAAGUGUAAAAAGUCUGCAUGCCGCCGGGCGCCAUGCCUGCAGGUCGACUCUAGAAAACAUG”: the binding signal in assay [20] is 4.09 log2 enrichment (interaction score).
